Screening data: PubChem, several laboratories
Most compounds without a hit are left out; they make up all but 6.9% or so of the library.
Beta apoptosis – inhibitors of cytokine-induced beta cell apoptosis, primary screen, luminescence | INS-1E cytokine-induced death, ATP luminescence, 48 h; percent of positive-control rescue, neutral wells zero | 300,000 tested, 0.8% active | AID 435005, 2010 | protection from apoptosis, % (no concentration beside the values);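 active = Every replicate reaches about 75%, or at least half do and their mean reaches it too, limit read from the data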;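 also: higher means more ATP so stronger rescue from cytokine killing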
CSC inhib – cancer stem cell viability inhibitors, primary screen, luminescence. inhibition, % at 7.5 µM. 300,000 tested, 1.1% active. cancer stem cell-like cells viability; in the data active = inhibition above about 75%; tested in HMLE shEcad cells
GRIN3A LBD mod – binders of NR3A ligand-binding domain, primary screen, biophysical, differential scanning fluorimetry, uHTS | Glutamate receptor ionotropic, NMDA 3A (GRIN3A) ligand-binding domain | NR3A LBD differential scanning fluorimetry, Tm shift; 0% = protein alone, 100% = glycine-bound protein | Tm shift relative to glycine control, % at 25 µM | 340,000 tested, 2.5% active | AID 1259313, 2017;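 active = melting temperature shift of at least 10% of the positive control shift, at one fixed dose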
MPTP inh – mitochondrial permeability transition pore inhibitors, primary screen, biochemical, isolated mouse mitochondria, absorbance. Ca2+ swelling absorbance, 30 min. inhibition, % at 10 µM. 360,000 tested, 1.4% active. AID 602449, 2012;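 active = inhibition of 50% or more, scaled per plate between neutral and stimulator controls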
Mdm2-MdmX inh – inhibitors of human Mdm2-MdmX association, primary screen, cell-based, luminescence, split luciferase, SaOS-2, uHTS; 330,000 tested, 3% active; AID 485346, 2010; inhibition, % at 8 µM; SaOS-2 split-luciferase Mdm2/MdmX complementation; Protein Mdm4 (Homo sapiens) + E3 ubiquitin-protein ligase Mdm2 (Homo sapiens), …;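 active = inhibition of at least 50% at 8 µM in the primary screen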
Target sequence (O15151 whole entry, looked up): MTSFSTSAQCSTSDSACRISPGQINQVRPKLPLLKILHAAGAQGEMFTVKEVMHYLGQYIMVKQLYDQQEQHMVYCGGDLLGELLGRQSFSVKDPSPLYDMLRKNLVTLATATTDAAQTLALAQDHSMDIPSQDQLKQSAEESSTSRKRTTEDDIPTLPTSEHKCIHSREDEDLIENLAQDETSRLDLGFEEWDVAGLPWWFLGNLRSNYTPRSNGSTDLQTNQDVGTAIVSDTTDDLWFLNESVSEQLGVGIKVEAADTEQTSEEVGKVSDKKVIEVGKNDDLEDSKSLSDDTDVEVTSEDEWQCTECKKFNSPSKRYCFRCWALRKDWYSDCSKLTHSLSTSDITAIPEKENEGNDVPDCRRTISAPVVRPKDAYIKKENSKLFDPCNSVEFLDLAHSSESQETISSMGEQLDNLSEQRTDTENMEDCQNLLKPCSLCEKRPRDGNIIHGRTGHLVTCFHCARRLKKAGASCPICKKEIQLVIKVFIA
Target sequence (Q00987 whole entry, looked up): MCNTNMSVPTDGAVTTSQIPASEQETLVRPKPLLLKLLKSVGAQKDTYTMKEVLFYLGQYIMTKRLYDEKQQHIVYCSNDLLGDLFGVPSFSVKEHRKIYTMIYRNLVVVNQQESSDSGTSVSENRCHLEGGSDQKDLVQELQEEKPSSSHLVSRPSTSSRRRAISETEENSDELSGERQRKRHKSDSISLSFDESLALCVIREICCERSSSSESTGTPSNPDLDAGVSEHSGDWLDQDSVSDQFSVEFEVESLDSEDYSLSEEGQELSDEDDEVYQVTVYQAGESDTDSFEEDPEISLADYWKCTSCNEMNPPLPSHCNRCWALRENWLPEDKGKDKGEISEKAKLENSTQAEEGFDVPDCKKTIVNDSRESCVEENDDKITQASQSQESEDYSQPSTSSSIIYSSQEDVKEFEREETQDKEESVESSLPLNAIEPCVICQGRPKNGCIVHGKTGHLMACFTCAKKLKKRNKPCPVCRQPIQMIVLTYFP
SKKanGAS inh – S. pyogenes SKKanGAS growth inhibitors in kanamycin, primary screen, streptokinase expression inhibitor project, SKKanGAS strain, BacTiter-Glo luminescence | 300,000 tested, 1.3% active | AID 1662, 2009 | 6 h | inhibition, % at 7.5 µM;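 active = mean replicate score, as percent of positive control median, at least 50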;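 also: strain carries kanamycin resistance gene driven by streptokinase promoter and grows in 40 µg/ml kanamycin; loss of luminescence reflects streptokinase promoter inhibition or plain growth inhibition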
MPTP counter – fluorescence retest of MPTP screen hits in isolated mitochondria, single concentration | shares compounds with MPTP inh | membrane potential, Rhodamine 123 fluorescence | inhibition, % at 10 µM | 5,000 tested, 78% active | AID 624504, 2012; in the data active = inhibition above about 22%
MPTP swell DR – mitochondrial permeability transition pore inhibitors, dose response, biochemical, absorbance, uHTS hits | shares compounds with MPTP inh | isolated mitochondria swelling | IC50, µM | 780 tested, 58% active | AID 651561, 2012; in the data active = IC50 below about 20 µM
MPTP counter DR – fluorescent counter-screen in isolated mitochondria, dose response, counter-screen for MPTP inhibitor project, biochemical, fluorescence, uHTS hits | isolated mitochondria counterscreen, fluorescence read-out | 780 tested, 49% active | shares compounds with MPTP inh | IC50, µM; in the data active = IC50 below about 80 µM
Hits are given with their value; - = inactive; ? = inconclusive; . = no result shown.

SMILES	Beta apoptosis	CSC inhib	GRIN3A LBD mod	MPTP inh	Mdm2-MdmX inh	SKKanGAS inh	MPTP counter	others
O=C(NCc1cn(-c2ccccc2)nc1-c1ccccc1)c1ccc([N+](=O)[O-])cc1	-	-	-	53	-	-	63
CCNC(=O)CN(c1ccc(F)cc1)S(=O)(=O)c1ccc2c(c1)OCCO2	.	-	-	-	-	-	.
CC(C)(C)c1cc(C(=O)NNC(=O)c2ccc(Cl)cc2)no1	-	-	-	-	-	-	.
CC(C)(C)c1cc(NC(=O)c2c(F)cccc2Cl)n(-c2ccccc2)n1	.	-	-	-	-	-	.
CCCCCn1c(N)c(-c2nc3ccccc3o2)c2c([N+](=O)[O-])nn(CC)c(=O)c21	-	-	-	-	-	-	.
Cc1cccc(OCC(=O)Nc2nc3ccc([N+](=O)[O-])cc3s2)c1	-	-	-	67	-	-	87
COC(=O)c1cc([N+](=O)[O-])c(C)c(C)n1	.	.	.	54.3	.	.	-	MPTP swell DR=-;MPTP counter DR=-
CCCN(Cc1nnc(-c2ccccc2Cl)o1)C(=O)c1oc2ccccc2c1C	-	-	-	-	-	-	.
O=C(Cc1c[nH]c2ccccc12)NCc1ccc(Cl)cc1Cl	-	-	-	-	-	-	.
CCOC(=O)C(C)Sc1nc(C2CC2)cc(C(F)(F)F)c1C#N (centres undefined)	-	-	-	-	-	-	.
CC(=O)Nc1ccccc1OCC(=O)c1cc(C)n(Cc2cccs2)c1C	111	-	-	100	-	-	94
CCOc1ccc(CNC2CCCCCCC2)cc1OC	-	-	-	-	-	-	.
O=[N+]([O-])c1ccc2nc(-c3ccc(Cl)cc3)[nH]c2c1	-	-	28	92	-	-	86
C=CCn1c(-c2ccc(S(=O)(=O)N3CCOCC3)cc2)csc1=Nc1ccccc1	-	-	-	57.8	-	-	100.2
CC(C)(C)c1ccc(OCc2ccc(C(=O)N/N=C3\CC4CC=CC34)cc2)cc1 (centres undefined)	-	-	-	55	-	-	-	MPTP swell DR=-;MPTP counter DR=25
COc1ccccc1CNc1nc(NCc2cccc(OC)c2OC)c2sccc2n1	.	.	.	51	.	.	95
O=S(=O)(Nc1nc2ccccc2nc1N1CCN(c2ccccc2F)CC1)c1ccc(Cl)cc1	-	?	21	79	-	-	88
CCCN1CCC(NC(=O)Nc2ccc(Br)cc2)CC1	-	-	-	61.4	-	-	76.3
O=C(NNc1ccc([N+](=O)[O-])cn1)Nc1ccc(N=Nc2ccccc2)cc1	.	.	-	91	.	.	64
Cc1ccc(NC(=O)CCNC(=O)c2ccco2)cc1F	-	-	-	-	-	-	.
Cc1cccc(NC(=O)Nc2ccc([N+](=O)[O-])cc2)n1	-	-	-	69	-	-	54
Cc1cccnc1NC(=S)Nc1ncccc1C	-	-	-	-	-	-	.
O=C(NNC(=O)c1ccncc1)Nc1ccc(N=Nc2ccccc2)cc1	.	.	21	68	.	.	30
Cc1cccc(C)c1NC(=O)C[N+](C)(C)CC(O)COc1cccc2ccccc12 (centres undefined)	-	-	-	81.1	-	-	-	MPTP swell DR=3.27;MPTP counter DR=50.5
CCN1CCN(Cc2ccc(NC(=O)c3cc(NC(=O)c4ccc5n[nH]nc5c4)cc(OC)c3)cc2C(F)(F)F)CC1	-	-	-	-	-	-	.
SMILES	Beta apoptosis	CSC inhib	GRIN3A LBD mod	MPTP inh	Mdm2-MdmX inh	SKKanGAS inh	MPTP counter	others
Cc1c(Cl)cccc1NC(=S)N1CCCN(Cc2ccccc2F)C1	-	-	-	69	-	-	74
Cc1cc(-c2ccc(C)c(S(=O)(=O)NCC3CCN(Cc4ccc(F)cc4)CC3)c2)on1	-	.	-	-	-	-	.
Cc1cc(NCc2ccccc2)n2ncc(-c3ccccc3)c2n1	-	-	-	-	-	-	.
CCc1ccc(/C=N/NC(=O)c2cc(-c3ccccc3OC)nc3ccccc23)s1	-	.	-	-	-	-	.
O=[N+]([O-])c1ccc(Nc2ccc3ccccc3c2)nc1	-	-	38	78	-	-	59
Clc1ccc(/C(Cc2nc3ccccc3[nH]2)=N\Nc2ccccc2)cc1	-	-	-	86	-	90	70
O=C(O)Cn1nc(C(F)(F)F)c2c1CCC2	.	.	-	-	-	-	.
CCCN(C(=O)Cn1ncc2c(=O)oc3ccccc3c21)c1cccc(C)c1	-	-	-	-	-	-	.
O=S(=O)(c1ccccc1)C(Br)S(=O)(=O)c1ccccc1	.	.	.	-	.	.	.
O=C(CCc1ccc(Oc2cc([N+](=O)[O-])cc([N+](=O)[O-])c2)cc1)Nc1cccc(Cl)c1	-	-	11	97	.	-	78
Cc1ccc(Nc2nc(OC(C(F)(F)F)C(F)(F)F)nc(N3CCOCC3)n2)cc1	-	-	-	71.7	-	-	-	MPTP swell DR=-;MPTP counter DR=-
COc1cc(OC)cc(C(=O)NC2CCCN(Cc3ccc(Cl)cc3)C2)c1 (centres undefined)	.	-	-	-	-	-	.
N#C/C(=C\c1ccc(Sc2ccccc2)o1)c1nc2ccccc2[nH]1	.	-	-	94.4	-	-	67.7
O=C1C2C3C=CC(C3=C(c3ccccc3)c3ccccc3)C2C(=O)N1CCO (centres undefined)	-	-	-	-	-	-	.
Cc1cc(N2CCN(c3nc4ccccc4s3)CC2)n2ncnc2n1	87	-	-	82	-	-	73
FC(F)(F)c1cc(-c2cccs2)n[nH]1	-	-	-	-	-	-	.
CC(C)C(C(=O)NCC1CCCO1)N(CC1CCCO1)C(=O)CNS(=O)(=O)c1ccccc1 (centres undefined)	-	-	-	-	-	-	.
COc1ccc(CCNC(=O)c2cc(-c3cc(Cl)cc(Cl)c3)oc2C)cc1	-	-	-	77	-	-	21
CN=C(C)/C(C(=O)OC)=C(/O)c1c(F)cccc1F	-	-	-	-	-	-	.
CC(C)CC1COC(=O)N1 (centres undefined)	-	-	-	-	-	-	.
C/C=C(\C)C(=O)O[C@H](c1cc2ccc(=O)oc2cc1OC)[C@@H](O)C(C)(C)O	-	-	-	-	-	.	.
O=C(Nc1ccc(OCc2ccccc2)cc1)c1cccnc1	-	-	-	-	-	-	.
CCOC(=O)c1ccccc1NC(=O)COC(=O)CSc1ccccc1	-	.	-	-	-	-	.
